Bioassay records: PubChem BioAssay, several laboratories
Hsp70 activator: Hsp70 transcriptional activators, primary screen, cell-based, HeLa, Hsp70 promoter luciferase, luminescence, 10 µM; HeLa Hsp70 promoter luciferase reporter; scaled: vehicle 0, proteasome-inhibitor control 100%; activation, % at 10 µM; hit rate 0.04% among 200,000; AID 1203, 2008;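 active = activation above the mean across all tested compounds plus 3 SD, cutoff set per campaign, cut at about 5.5% in these data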;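 note: 100% = MG132 at 30 µM as the positive control and 0% = DMSO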
CHOP inh: inhibitors of CHOP promoter induction, primary screen, cell-based, unfolded protein response, luciferase reporter; CHO-K1 CHOP-promoter luciferase, tunicamycin-induced, 15-18 h; hit rate 3.8% among 220,000; inhibition, % at 10 µM;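 active = compounds that reduced the stress-induced luciferase reporter signal by more than about 70% of percent inhibition, limit read from the data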;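 note: 0% = tunicamycin plus vehicle and 100% = wells without tunicamycin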
S1P4 ag: S1P4 receptor agonists, primary screen, cell-based | hit rate 0.35% among 220,000 | activation, % at 4.98 µM | Sphingosine 1-phosphate receptor 4 (Homo sapiens), O95977 | S1P4-expressing cell line, agonist reporter assay; in the data active = activation above about 11%;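 note: 0% = DMSO vehicle and 100% = reference agonist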
Target sequence (O95977 whole entry, looked up): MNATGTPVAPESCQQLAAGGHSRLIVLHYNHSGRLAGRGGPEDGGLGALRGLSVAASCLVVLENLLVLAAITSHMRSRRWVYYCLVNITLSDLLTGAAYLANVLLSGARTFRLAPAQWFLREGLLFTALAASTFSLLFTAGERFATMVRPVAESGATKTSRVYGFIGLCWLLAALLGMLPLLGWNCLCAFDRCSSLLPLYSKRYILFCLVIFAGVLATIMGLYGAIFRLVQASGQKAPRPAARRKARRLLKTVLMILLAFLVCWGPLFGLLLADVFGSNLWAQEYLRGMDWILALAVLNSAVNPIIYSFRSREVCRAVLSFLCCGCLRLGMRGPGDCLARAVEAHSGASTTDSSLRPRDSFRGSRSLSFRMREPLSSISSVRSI
S1P4 antag: S1P4 receptor antagonists, primary screen, cell-based; AID 1510, 2009; Sphingosine 1-phosphate receptor 4 (Homo sapiens), O95977; S1P4-expressing cells, antagonist mode, reporter read-out; inhibition, % at 4.98 µM; hit rate 0.26% among 220,000; in the data active = inhibition above about 29%;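 note: 0% = wells stimulated with agonist and 100% = vehicle wells without agonist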
An asterisk follows results filed as active; nt = not tested or not shown. Rows were chosen to be rich in hits. Some 4.2% of all compounds tested hit in one or more screens of this group.

SMILES	Hsp70 activator	CHOP inh	S1P4 ag	S1P4 antag
COc1cc(NC(=O)c2cc3sccc3n2C)cc(OC)c1	0	75*	-2	-7
O=C(c1ccc(Cl)c(Cl)c1)N(Cc1ccco1)c1ccc(O)cc1	0	87*	2	-3
O=C(N/N=C/C1=C(N2CCOCC2)C(=C\c2ccccc2)/CC1)Nc1ccccc1	0	82*	-2	-6
Cc1cc(C)cc(OCC(=O)NCC2CCCO2)c1 (stereo unspecified)	0	73*	-1	-5
Cc1nc2sc(C#N)c(N)c2c2c1CCCC2	0	nt	0	-13
CC(C)(C)c1cc[n+](C2=C([O-])c3ccccc3C(=O)/C2=N\S(=O)(=O)c2cccs2)cc1	nt	81*	-1	-29
CCOC(=O)c1ccc2nc(Nc3nc4ccc(F)cc4s3)sc2c1	-1	90*	0	-19
CC(=N\Nc1ccc(Cl)cc1)/C(=N/O)C(=O)Nc1ccccc1	0	5	0	10
CC(C)c1nc(NCc2ccccc2)c(C#N)c2c1CCCC2	-1	-4	0	-10
O=C(Cc1n[nH]c(=O)c2ccccc12)NCc1ccc(Cl)cc1	nt	9	0	-3
CCOC(=O)c1sc(NC(=S)NC(=O)c2cccc(Cl)c2)c(C(=O)OCC)c1C	0	23	2	-8
Cn1ccnc1C(O)c1ccccc1 (stereo unspecified)	0	-9	0	-7
Cc1ncc(CO)c(/C=N/NC(=S)Nc2ccc(F)cc2)c1O	0	26	-1	-3
CC(C)On1c(SC(C)C)nc2ccccc2c1=O	0	73*	0	1
COc1ccc(/C=C/c2nc(N)nc(-c3ccccc3O)n2)cc1OC	0	79*	0	-31
CC(C)(C)c1ccc(/C=N/OCC(=O)NCc2ccccc2)cc1	0	-16	1	-9
O=S(=O)(c1ccccc1)N1CCN=C1SCc1ccc(Cl)c(Cl)c1	0	72*	1	-18
Cc1ccc(C)c(NC(=O)c2ccccc2NS(=O)(=O)c2cc([N+](=O)[O-])ccc2C)c1	0	74*	-2	1
Cc1c(C(=O)Nc2ccc(F)cc2)oc2ccc(S(=O)(=O)N3CCC4(CC3)OCCO4)cc12	0	71*	1	10
CCCCCc1cc(O)c2c(C)cc(=O)oc2c1	0	72*	3	-13
CCN(CC)CCC(c1ccc(N(C)C)cc1)c1c(OC)cc(OC)c2ccc(=O)oc12 (stereo unspecified)	nt	11	nt	nt
COc1cccc(C(=O)N/N=C/c2ccc(Oc3ccc([N+](=O)[O-])cn3)c(OC)c2)c1	-1	6	1	-10
O=C(Cn1nnc(-c2ccc(CN3CCOCC3)cc2)n1)N(c1ccccc1)c1ccccc1	0	19	-1	-4
CCSc1nnc(NC(=O)CSc2c(Cl)cccc2Cl)s1	0	34	0	-2
Oc1nc(Nc2cccc(Cl)c2)sc1/C=C1\C=Nc2ccccc21	0	79*	-1	-4
SMILES	Hsp70 activator	CHOP inh	S1P4 ag	S1P4 antag
CC(C)Cc1csc(NC(=O)c2ccc(F)cc2)c1C(=O)O	0	-8	-1	-7
O=C(Nc1ccccc1)Nc1nnc(SCc2ccc(Cl)cc2)s1	0	90*	-1	-6
CCOc1ccc2nc(SCC(=O)NC(=O)C(C)C)sc2c1	0	2	1	-1
CC1=NN(c2ccccc2)C(=O)/C1=C\c1cn(-c2ccccc2)nc1C	0	-1	-1	11
CCc1c(C)nc(Nc2nc(C)c3cc(OC)ccc3n2)[nH]c1=O	0	14	1	-8
COc1ccc(CC(=O)N2CCN(c3ccccn3)CC2)cc1OC	0	-1	1	-19
CCOc1ccc(NC(=O)Cn2nnc3c(cnn3-c3ccc(F)cc3)c2=O)cc1	0	72*	0	2
CCCn1c(SCc2ccc(Cl)cc2)nc2c1c(=O)[nH]c(=O)n2C	0	82*	0	4
CCOC(=O)c1cc(-c2ccc(Cl)cc2)nc2c1c(=O)[nH]c(=O)n2CCOC	-1	78*	1	24
Cc1ccc2oc(=O)cc(/C=C/c3ccccc3)c2c1	0	76*	2	-2
Cc1ccc(-c2[nH][nH]c(=O)c(=O)c2N=Nc2ccccc2)cc1	nt	75*	-1	5
Brc1ccc2ncnc(NCc3ccco3)c2c1	0	56	2	-16
